Data on 40 compounds can be found in PubChem BioAssay (NCI).

SMILES strings stand for the structures. The panel holds about 79,000 compounds, 15% with a hit somewhere; the sample as a whole holds those more often. Unmarked numbers belong to inactive results. Calls of active or inactive are those of the source. No stated cut-off is given here; in the data, active means growth inhibition above about 70%; inactive means the rest.

The nature of the assay: NCI Yeast Anticancer Drug Screen. Data for the cln2 rad14 strain (AID 165).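 Further: 0% = growth equal to vehicle treated cultures.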 As to conditions: S. cerevisiae cln2 rad14 strain, at 50.0 µM (retest, dose inferred, filed as 5.0), hits give high values. A digest of the protocol: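 Yeast strain cln2 rad14, bearing defects in cell cycle control and DNA repair, serves as the test system; values reflect growth inhibition compared with vehicle.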
For the compound `CC(C)N=C(NC(C)C)SCCCCCCSC(=NC(C)C)NC(C)C`, the growth inhibition was -1%. Take `CCCCCOC(=S)SSSC(=S)OCCCCC`: the growth inhibition was 66%. The value for `CCCCCCCCCCCCCCCC[N+](C)(C)CC(=O)O` was 94% (active). For `Cc1cc(C)c([O-])c(-[n+]2c(-c3ccccc3)cc(-c3ccccc3)cc2-c2ccccc2)c1` the value was -8%; for `CC(=O)NNc1ccc(Cl)cc1[N+](=O)[O-]`, 4%. For `O=C(NC(=Nc1ccccc1)SCCSC(=Nc1ccccc1)NC(=O)c1ccccc1)c1ccccc1` the value was 5%. On to `CN(C)CCCNc1ccc(O)c2c1C(=O)c1ccccc1C2=O`, for which the growth inhibition is 98% (active). The value for `COC(=O)C(=O)C(/C=N/C(=S)NCCc1ccc(OC)c(OC)c1)=C(/O)c1ccc([N+](=O)[O-])cc1` was -11%; that for `CCCC(=O)OCC1CC2C=CC1C2` (stereo not given) was 3%. Take `CN(NC(=O)/C(=C/c1cc(Cl)cc(Cl)c1O)NC(=O)c1ccccc1)c1cnn(-c2ccccc2)c(=O)c1Cl`: the growth inhibition is 47%. The value for `CC(C)N(C(=O)CC1(O)CCCCC1)C(C)C` was 4%. The value for `COC(=O)C1C(c2ccccc2)=N[C@@H](c2ccccc2)[C@H]1C(=O)OC` (stereo not given in full) was 7%; that for `O=C1C(=Cc2ccccc2O)N=C(c2ccccc2)N1n1c(-c2ccccc2)nc2ccccc2c1=O` was 33%; that for `CCOc1ccc2c(c1)[n+]([O-])c(-c1ccc([N+](=O)[O-])cc1)c(N)[n+]2[O-]` was 76% (active). The value for `O=C(NCCCNCCCCNCCCNC(=O)c1cc(-c2ccccc2)nc2ccccc12)c1cc(-c2ccccc2)nc2ccccc12` was 98% (active). Consider `CC1=C(C(=O)Nc2cccc3ccccc23)C(c2cccc([N+](=O)[O-])c2)C(C(=O)Nc2cccc3ccccc23)=C(C)N1`, for which the growth inhibition was 14%. For `O=C1OC(c2ccc(O)cc2)Sc2ccccc21` (stereo not given) the value was 24%. The value for `CC(C)(C)c1ccc(-c2nc3ccccc3c(=O)o2)cc1` was 40%. `O=C(N/C(=C/c1ccc(Cl)cc1Cl)c1nc2ccccc2s1)c1ccccc1`: the growth inhibition was 98% (active).

Turning to `O=C(O)C/C(=C\c1ccco1)C(=O)O`, the growth inhibition was -1%. The value for `CN(C)Cc1cc(N=Nc2ccc(Cl)c(Cl)c2)ccc1O` was 34%; that for `CC(=O)OC1C(O)C(C)OC(OC(=O)C2CCC3C(C2)OC2(CC(OC(=O)/C=C/c4ccccc4)C(C)CO2)C32CO2)C1OC1OC(C)C(O)C(O)C1O` (stereo not given) was 92% (active).

On to `O=C1c2ccccc2C(=O)c2c(/C=C\N3CCCCC3)ccnc21`, for which the growth inhibition is 95% (active).

On to `CCN(CC)c1ccc(NC(CC(O)c2ccccc2)c2ccccc2)cc1` (stereo not given), for which the growth inhibition is -3%. For `CCOC(=O)Nc1nc2ccc(SC#N)cc2s1` the value was 88% (active).

Take `CSC(SC)C(SC)SC`: the growth inhibition was 99% (active). For `N#CC(C(=O)C(=O)Nc1ccc(Cl)cc1)c1c(Cl)cccc1Cl` (stereo not given) the value was 10%; for `CN(/N=C\c1cccc([N+](=O)[O-])c1)C(c1cccc([N+](=O)[O-])c1)N(C)/N=C/c1cccc([N+](=O)[O-])c1` (stereo not given), 17%; for `Oc1cc(Br)cc2cc(Br)cnc12`, 96% (active). The value for `COc1ccccc1C(C)c1ccc2ccccc2c1C(=O)O` (stereo not given) was 93% (active); that for `Cc1ccnc2[nH]c3ccccc3c(=O)c12` was 96% (active).

Take `COc1cc(OC)c(/C=C\c2ccnc3ccccc23)c(OC)c1`: the growth inhibition is 55%. `COC(=O)C1(COCc2ccccc2)CCCC2OC21` (stereo not given): the growth inhibition was 43%.

On to `O=[N+]([O-])/C(=C\c1cccs1)c1ccccc1`, for which the growth inhibition is 99% (active). With `Cc1cc(C(O)(c2cc(C)c(O)c(C(=O)O)c2)c2cc(C)c(O)c(C(=O)O)c2)cc(C(=O)O)c1O`, the growth inhibition is -5%. With `CC(C)C(C)(C(=O)O)C(C)C`, the growth inhibition was 4%. Consider `CN(Cc1cc(Cl)cc(Cl)c1)CC(C(=O)c1ccccc1)c1ccccc1` (stereo not given), for which the growth inhibition was 85% (active).

Turning to `O=c1[nH]c(Cc2ccccc2)nc2c1sc1nc3ccccc3n12`, the growth inhibition was 81% (active). `CC(NNC(=S)N1CCCC1)c1cccnn1` (stereo not given): the growth inhibition is 99% (active). For `Cc1ccc2c(c1)C(O)(c1ccccc1)CCS2` (stereo not given) the value was 96% (active).
